Experimental data published in ChEMBL document CHEMBL3988442, “University of Dundee, Small-Polar-MMV Screening Library” (2021).

molecular target: AMP-activated protein kinase, AMPK (Homo sapiens) (UniProt P54646+O43741+P54619+Q9UGJ0+Q9Y478+Q13131+Q9UGI9); experiment: AMP-dependent Kinase enzyme assay. An in vitro enzyme assay that detects ADP turnover that is directly proportional to AMPK activity. This uses naive AMPK that is activated during the assay with MK-8722; assay type: functional; set-up: scale not given: direction of the effect not stated beside the values; details: 30 µM

Row | Compound | Percent Effect [%]
1 | COc1cccc(CN(C)Cc2[nH]c3ccccc3c2C)c1O | -44.5
2 | COc1ccc(CN2C[C@@H]3CC[C@H](C2)N(S(C)(=O)=O)C3)cc1 | 12.6
3 | Cc1c(C(=O)N(C)c2ccccc2)cccc1N(C)S(C)(=O)=O | 12
4 | COC(=O)c1ccc(CN(C(C)C)C(C)C)o1 | 3.89
5 | CCc1ncc2c(n1)CN(c1cc(N3CCN(C)CC3)nc(N)n1)C2 | -137
6 | COc1ccc(F)c(-c2cc(C(=O)NC3CC3)ccn2)c1 | -7.5
7 | CCN(CC)CCN(CC(C)C)c1cc(C(F)(F)F)nc2ncnn12 | 0.943
8 | Cc1c(NCCO)cccc1OC1CCCC1 | -6.27
9 | Fc1ccc(COCC2CCN(Cc3ccccn3)CC2)cc1 | 1.48
10 | CC(O)CN1CCN(Cc2coc(-c3ccccc3Cl)n2)CC1 (centres undefined) | -13.3
11 | Cc1ccc(CNCc2cccc(NC(=O)CCN3CCOCC3)c2)s1 | -4.09
12 | CC(=O)NCCNC(=O)NCc1ccc(-n2ccc(C(F)(F)F)n2)cc1 | -0.713
13 | CN(C)S(=O)(=O)N1CCCCCC1c1cc(-c2ccc(F)cc2)no1 (centres undefined) | 18
14 | CN1CCOC(CNCC(=O)NCCc2ccc(F)cc2)C1 (centres undefined) | 4.27
15 | NC(=O)CC1CCCN(c2cncc(SCc3ccccc3)n2)C1 (centres undefined) | 25.3
16 | CC1(C(N)=O)CN(S(=O)(=O)c2cccc(F)c2)CCO1 (centres undefined) | 3.77
17 | CN(C)C(CNC(=O)CCNC(=O)OCC(F)(F)F)c1ccsc1 (centres undefined) | 3.22
18 | Cn1cnnc1C1CCN(c2nc3ccccc3o2)CC1 | 1.68
19 | CN(C)CCNC(=O)CCC1CCN(C(=O)c2ccc(O)cn2)CC1 | 7.4
20 | Cc1nnc(CN(Cc2cccc3c2OCO3)CC2CCCO2)n1C (centres undefined) | -6.12

Row | Compound | Percent Effect [%]
21 | CN(C)c1nc2sc(C(=O)N3CCN(C(=O)OC(C)(C)C)CC3)cc2s1 | 63.5
22 | CCCn1nc(C)c(CN2CC3(CCOC3)CCC2=O)c1C (centres undefined) | 1.7
23 | CN1CSC[C@H]1C(=O)N1CCC(CCc2ccccc2)CC1 | -1.47
24 | COc1nc2c(cc1C(=O)NC(C)Cc1cnccn1)CCC2 (centres undefined) | -1.98
25 | Cc1cccc(C)c1Nc1noc2c1CN(C(=O)c1c[nH]nc1C)CC2 | 6.37
26 | Cc1cc(CN(C)C(=O)CNS(=O)(=O)c2cccs2)no1 | 7.18
27 | Cc1[nH]nc(CCC(=O)N2CCc3ncnc(NCCO)c3CC2)c1C | 3.08
28 | CSc1ccc(C)c(C(=O)Nc2c(C(N)=O)n[nH]c2C)c1 | 3.27
29 | Cn1cccc1CNCC1CCCn2cc(C(C)(C)C)nc21 (centres undefined) | -0.856
30 | COc1ccccc1C(C)(C)NC(=O)c1ccc(F)c(NC(C)=O)c1 | -4.2
31 | NC(=O)N1CCCCCC1C1CCN(c2nccc(C(F)(F)F)n2)CC1 (centres undefined) | -5.81
32 | O=C(c1cc(C2CC2)nc2onc(-c3ccccc3)c12)N1CC(O)C1 | 2.65
33 | Cc1nccn1-c1nccnc1C1CCCN(C2CCCC2)C1 (centres undefined) | 12.6
34 | Cc1ccc(C)c(CC(=O)NC2CCCS(=O)(=O)C2)c1 (centres undefined) | -5.26
35 | Cc1cc(CN2CCN(S(=O)(=O)c3c(C)c(Cl)cc(C)c3Cl)CC2)on1 | -3.43
36 | COc1ccc(N2CCN(Cc3nc(CSC)no3)CC2=O)cc1 | 1.27
37 | CCCC(=O)NC1CCCN(c2cncc(Br)c2)C1 (centres undefined) | 22.4
38 | Cc1cc(C2CCCN(CC(=O)N3CCc4ccccc43)C2)n[nH]1 (centres undefined) | -5.04
39 | CC(C)(CN1CCC2(CCOCC2)CC1)N1CCOCC1 | -0.161
